Results: PubChem BioAssay (NCATS)
Inconclusive results are not listed. Activity calls are given as the source filed them. Calls come from the whole dose curve; as a rule, active = well fitted cell-killing curve with a large enough effect; inconclusive = small, poorly fitted or top-dose-only effect; inactive = no such curve, though single readings can be large or run the other way.

Assay: qHTS of pediatric cancer cell lines to identify multiple opportunities for drug repurposing: Primary screen for Rh41 cells (AID 1347108);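 note: luminescence drop marks cytotoxic hits; nearly all actives have a fitted effect of over 70% in size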
Settings: Rh41 rhabdomyosarcoma viability, CellTiter-Glo luminescence, 48 h; series mostly up to 46 µM; activity change, negative = cytotoxic: at the top concentration
Procedure, shortened: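 CRCs from 8- or 11-point titrations (lowest final 0.59 nM NPC, 0.78 nM MIPE). Cell viability: CellTiter-Glo after 48 h incubation, 15 min room-temperature development, luminescence imaging.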

Row | SMILES | activity change, negative = cytotoxic
1 | CC(C)(C)[C@]1(O)C[C@@H]2OC(=O)C[C@@]23C(=O)O[C@@H]2OC(=O)[C@H](O)C213 (stereo partly specified) | 12.6% (inactive)
2 | CC(=O)Nc1ccc(OC[C@](C)(O)C(=O)Nc2ccc([N+](=O)[O-])c(C(F)(F)F)c2)cc1 | -11.7% (inactive)
3 | Cc1cc(O)ccc1Cl | 23.3% (inactive)
4 | OCCCBr | 30.1% [at 92.7 µM] (inactive)
5 | C=CC(=O)NCNC(=O)C=C | 27.7% [at 92.7 µM] (inactive)
6 | CN[C@@H](C)[C@H](O)c1ccccc1 | 4.29% (inactive)
7 | CSCC[C@@H](NC(=O)[C@@H](Cc1ccccc1)NC(=O)CNC(=O)CNC(=O)[C@@H](N)Cc1ccc(O)cc1)C(=O)O | 33.4% (inactive)
8 | O=C1CCC[C@@H]2[C@H]3CCCN4CCC[C@@H](CN12)[C@@H]34 | 5.4% (inactive)
9 | CN(C)[C@@H]1C(=O)C(C(N)=O)=C(O)[C@@]2(O)C(=O)C3=C(O)c4c(O)cccc4[C@@](C)(O)[C@H]3[C@H](O)[C@@H]12 | 28% (inactive)
10 | O=C(O)C(Cl)Cl | 22.1% (inactive)
11 | Oc1ccc2c3c1O[C@H]1[C@@H](O)C=C[C@H]4[C@@H](C2)NCC[C@@]341 | -2.73% [at 92.7 µM] (inactive)
12 | CCN1C[C@]2(OC(=O)c3ccccc3NC(C)=O)CC[C@H](OC)[C@@]34[C@H]5CC6[C@@H](OC)C[C@](O)(C(C[C@@H]23)[C@@H]14)[C@@]5(O)[C@@H]6OC | 0.929% (inactive)
13 | C#CC1(O)CCC2C3CCC4=CC(=O)CCC4(C)C3CCC21C (stereo unspecified) | 5.18% (inactive)
14 | CC[N+]1(CCOC(=O)C(O)(c2ccccc2)c2ccccc2)CCCCC1 | 17.8% (inactive)
15 | C[C@@H]1[C@H](O)[C@@H](C)C=CC=CCCC=CC=CC=CC=C[C@H](O[C@H]2O[C@@H](C)[C@H](O)[C@@H](N)[C@@H]2O)CC2O[C@](O)(C[C@@H](O)[C@H](O)CC[C@@H](O)C[C@@H](O)C[C@@H](O)CC(=O)O[C@H]1C)C[C@H](O)[C@H]2C(=O)O | 24.2% (inactive)
16 | O=S(=O)(O)C(F)(F)C(F)(F)C(F)(F)C(F)(F)F | 29.6% [at 92.7 µM] (inactive)

Row | SMILES | activity change, negative = cytotoxic
17 | CC1=C(C(=O)O)N2C(=O)[C@@H](N)[C@H]2SC1 | 21.9% [at 16.1 µM] (inactive)
18 | CC(C)N(CCNC(=O)CN1CCCC1=O)C(C)C | 13.3% (inactive)
19 | Nc1ccc(Cl)cc1N | 26.4% [at 92.7 µM] (inactive)
20 | CCC1(CCC(C)C)C(=O)NC(=O)NC1=O | 13.9% [at 92.7 µM] (inactive)
21 | Cc1nc(-c2ccc(-c3ccc(C(=O)N4CCc5cc6c(cc54)C4(CCN(C)CC4)CO6)cc3)c(C)c2)no1 | 20.4% (inactive)
22 | O=C(O)c1cc(Oc2ccc(C(F)(F)F)cc2Cl)ccc1[N+](=O)[O-] | 18.3% (inactive)
23 | CCOCCOC(C)=O | 34.3% [at 92.7 µM] (inactive)
24 | C[C@]12CC[C@@H]3[C@@H](CCC4=CC(=O)CC[C@@H]43)[C@@H]1CC[C@@H]2OC(=O)CCc1ccccc1 | 9.05% (inactive)
25 | C#C[C@]1(O)C=C[C@@H]2[C@@H]3CCC4=CC(=O)CC[C@@H]4[C@H]3CC[C@@]21CC | 24.5% (inactive)
26 | O=[N+]([O-])/N=C1\NCCN1Cc1ccc(Cl)nc1 | 3.77% (inactive)
27 | CCCCC(CC)COC(=O)c1ccccc1C(=O)OCC(CC)CCCC (stereo unspecified) | 34.8% [at 92.7 µM] (inactive)
28 | C[C@H]([C@H](O)CCC(C)(C)O)[C@H]1CC[C@@]2(O)C3=CC(=O)[C@@H]4C[C@@H](O)[C@@H](O)C[C@]4(C)[C@@H]3CC[C@]12C | 18.7% (inactive)
29 | CCC(=O)O[C@@H]1C=C2CCC3C(CCC4(C)C3CC[C@@H]4OC(=O)CC)C2CC1 (stereo partly specified) | 21.7% (inactive)
30 | Cc1ccc(Cl)c(O)c1 | 33.1% (inactive)
31 | O=[N+]([O-])c1ccc([As](=O)(O)O)cc1 | 26.4% (inactive)
